Values without a mark were called inactive. Activity calls are given as the source filed them.

The assay can be described thus: growth of efflux-deficient E. coli DRC39 – strain DRC39, OD650, 24 h, E. coli filamentation inducers, primary screen (AID 1178).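 Also: growth measured as culture turbidity by optical density at 650 nm; test concentration not given here.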 The conditions noted are these: E. coli DRC39 acrAB, higher = more signal, called active from +8 up or from −8 down.
Regarding `C=CCC(OC(C)=O)[C@@H]1[C@@H](N(Cc2ccc(-c3ccccc3)cc2)C(=O)Cc2ccc(OC)cc2)c2cc(OCCCO)ccc2N1C(=O)c1ccc2ccccc2n1` (stereo not given in full), the z-score is 1.29.

Take `COc1ccc(C#Cc2ccc3c(c2)[C@]2(C(=O)N3)[C@H](C(=O)NC[C@H](O)c3ccccc3)[C@H]3C(=O)O[C@H](c4ccccc4)[C@H](c4ccccc4)N3[C@@H]2c2ccc(OCCO)cc2)cc1`: the z-score was -0.34.

Consider `COCCOC(=O)N1C(=O)[C@@]2(c3cc(C#CC4(O)CCCCCC4)ccc31)[C@H](C(=O)N1CCCCCCC1)[C@H]1C(=O)O[C@H](c3ccccc3)[C@H](c3ccccc3)N1[C@@H]2c1ccccc1OCCO`, for which the z-score was -1.49.

Turning to `COC(=O)c1ccc(OC)c(/C=C\CC(OC(C)=O)c2ccccc2)c1` (stereo not given), the z-score is 0.0847.

`Cc1ccc([C@H]2C(C(=O)O)=C[C@@H](C)N2S(=O)(=O)c2ccc(C)cc2)cc1`: the z-score was -0.654.

Consider `NCCCCCCNC(=O)[C@H]1C[C@H]2C(=O)NCC(=O)N2[C@H]1c1cccc(OCCO)c1`, for which the z-score was 1.42.

For the molecule `COc1ccc(CCN2C(=O)[C@@]3(Cc4ccccc42)c2ccccc2C(=O)N(Cc2ccccc2Cl)[C@H]3c2ccc(CO)cc2)cc1`, the z-score is 0.157.

Take `C=CC[C@@H](OC(=O)Nc1ccc(OC)cc1)c1ccc(O)c2ccccc12`: the z-score is 0.305.

With `CC(C)C[C@@H]1NC(=O)[C@@H]2C[C@H](C(=O)NCCCCCC[N+](C)(C)C)[C@H](c3ccc(O)cc3)N2C1=O`, the z-score was 0.487.

Consider `O=C1C=CC(=O)[C@@H]2CC(COc3ccccc3)=C3[C@@H](CCc4ccccc4)OB(O)C[C@@H]3[C@H]12`, for which the z-score was -0.569.

Turning to `CN(C)CCCCNC(=O)[C@H]1C[C@H]2C(=O)N[C@@H](Cc3ccccc3)C(=O)N2[C@H]1c1ccc(O)cc1`, the z-score was -0.539.

Consider `CCCC[C@H]1OB(O)C[C@H]2C1=C(C)C[C@H]1C(=O)N(Cc3ccccc3)C(=O)[C@H]12`, for which the z-score is 1.68.

For the molecule `C=C[C@@H](COC(C)=O)N(Cc1ccc([N+](=O)[O-])cc1)S(=O)(=O)c1ccc(Br)cc1`, the z-score is 1.01.

With `COc1ccc([Si](C)(C)[C@@H]2[C@@H](CCn3cc([C@H](O)c4ccccc4)nn3)O[C@]3(C(=O)N(Cc4ccc(N5C(=O)c6cccc7cccc5c67)cc4)c4ccccc43)[C@H]2C)cc1`, the z-score is 0.954.

Regarding `CC(C)(C)OC(=O)CC[C@@]1(C(=O)NCCN2CCOCC2)N=C(c2ccc(OCCCO)cc2)O[C@@H]1c1ccccc1`, the z-score is 1.15.

In the case of `O=C1O[C@@H](c2ccccc2)[C@@H](c2ccccc2)N2[C@@H](c3ccccc3OCCO)[C@]3(C(=O)Nc4ccc(C#CC5(O)CCCCCC5)cc43)[C@@H](C(=O)Nc3nc4ccccc4s3)[C@H]12`, the z-score was -0.994.

As to `COCCOC(=O)N1C(=O)[C@@]2(c3cc(C#CCNC(N)=O)ccc31)[C@H](c1ccc(OCCO)cc1)N1[C@H](c3ccccc3)[C@H](c3ccccc3)OC(=O)[C@H]1[C@@H]2C(=O)N1CCc2cc(OC)c(OC)cc2C1`, the z-score was 0.583.

For the molecule `CCOC(=O)C[C@H]1[C@H](OC(=O)c2ccc(C(=O)c3ccccc3)cc2)[C@@H](NC(=O)C2CCCCC2)c2cc(OCCCO)ccc2N1C(=O)c1ccccc1`, the z-score is -0.715.

Regarding `CC(C)=CCCC(C)=CC(O)C1C=CC2C(=O)N(c3ccccc3)C(=O)C2N1Nc1ccccc1` (stereo not given), the z-score was -0.994.

Consider `COC(=O)[C@@]1(Cc2ccc(OC)cc2)[C@H]2c3cc(C(=O)N4CCCC4)n(CCc4c[nH]c5cc(F)ccc45)c3C[C@H]2CN1C(=O)c1ccccc1`, for which the z-score is -0.29.

On to `Cc1ccc(F)cc1S(=O)(=O)N[C@@H]1CCN(Cc2ccc(-c3ccccc3)cc2)C1`, for which the z-score is -20.5 (active).

As to `COC(=O)[C@@]1(Cc2ccc(OC)cc2)[C@H]2c3cc(C(=O)N(C)C)n(Cc4c(OC)[nH]cc(C)c4=O)c3C[C@H]2CN1C(=O)c1ccccc1`, the z-score is 0.0795.

For the molecule `[N-]=[N+]=Nc1ccccc1[C@H]1OC(c2ccc(OCCCO)cc2)=N[C@@]1(CCS(=O)(=O)c1ccccc1)C(=O)O`, the z-score is 2.08.

On to `COC(=O)c1ccc(C(O)C2C=CC3C(=O)N(C)C(=O)C3N2NC(=O)OC(C)(C)C)o1` (stereo not given), for which the z-score was -0.685.

As to `CC=CC(O)C1C=CC2C(=O)N(c3ccccc3)C(=O)C2N1Nc1ccc(C(C)C)cc1` (stereo not given), the z-score is -0.457.

Regarding `O=C1C[C@@](C(=O)NC2CC2)(c2ccc([N+](=O)[O-])cc2)[C@@H](c2ccc(CO)cc2)N1CC12CC3CC(CC(C3)C1)C2`, the z-score is -0.284.

Take `COc1ccc(C(O)C2C=CC3C(=O)N(C)C(=O)C3N2Nc2ccccc2)cc1OCc1ccccc1` (stereo not given): the z-score is -1.02.

For the molecule `[N-]=[N+]=NCc1ccccc1C[C@@]1(C(=O)N2CCOCC2)N=C(c2ccc(OCCCO)cc2)O[C@@H]1c1ccccc1CN=[N+]=[N-]`, the z-score is 0.296.

Consider `CN1C(=O)C2C=CC(C(O)c3ccccn3)N(Nc3ccccc3)C2C1=O` (stereo not given), for which the z-score is -0.206.

On to `COc1ccc(C#Cc2ccc3c(c2)[C@]2(C(=O)N3)[C@H](c3ccc(O)cc3)N3[C@H](c4ccccc4)[C@H](c4ccccc4)OC(=O)[C@H]3[C@@H]2C(=O)N2CCCCCCC2)cc1`, for which the z-score was -0.525.

Regarding `O=C1OCCC=C[C@H]2OC34C=CCN(Cc5ccccc5)C(=O)[C@H]3N(CCCCCO)C(=O)[C@@H]4C12` (stereo not given in full), the z-score is 1.24.

`COC(=O)C(CC#Cc1ccc2c(c1)[C@]1(C(=O)N2)[C@H](C(=O)NC[C@H](O)c2ccccc2)[C@H]2C(=O)O[C@H](c3ccccc3)[C@H](c3ccccc3)N2[C@@H]1c1ccc(OCCO)cc1)C(=O)OC`: the z-score was 0.389.

As for `COCCOC(=O)N1C(=O)[C@@]2(c3cc(C#CCNC(N)=O)ccc31)[C@H](c1ccc(O)cc1)N1[C@H](c3ccccc3)[C@H](c3ccccc3)OC(=O)[C@H]1[C@@H]2C(=O)NC[C@H](O)c1ccccc1`, the z-score was 0.248.

Take `COC(=O)[C@@]1(Cc2ccccc2)[C@H]2c3cc(C(=O)N4CCCC4)n(Cc4ccc(C)o4)c3C[C@H]2CN1C(=O)c1ccccc1`: the z-score is -0.691.

As for `COCC(=C=CC[C@H](O)c1ccc(OCCO)cc1)C[C@H](O)c1cc(Cl)cc(Cl)c1O`, the z-score is 1.43.

For the origin of these results see PubChem BioAssay.
